# Assay results: paper PMC5540273 (PLoS ONE, 2017)
# Legend:
# Conditions in all cases: concentration: 1 μM, replicates: in singlicate; n = 1
# RIPK2 = system: RIPK2
# RIPK4 = system: RIPK4
# RIPK5 = system: RIPK5
# ROCK1 = system: ROCK1
# ROCK2 = system: ROCK2
# ROS1 = system: ROS1
# [1] = system: RPS6KA4(Kin.Dom.1-N-terminal)
# [2] = system: RPS6KA4(Kin.Dom.2-C-terminal)
# [3] = system: RPS6KA5(Kin.Dom.1-N-terminal)
# [4] = system: RPS6KA5(Kin.Dom.2-C-terminal)
# [5] = system: T1, RSK1(Kin.Dom.1-N-terminal)
# T1 construct: gene RPS6KA1
# [6] = system: T2, RSK1(Kin.Dom.2-C-terminal)
# T2 construct: gene RPS6KA1
# [7] = system: T3, RSK2(Kin.Dom.1-N-terminal)
# T3 construct: gene RPS6KA3
# [8] = system: T4, RSK2(Kin.Dom.2-C-terminal)
# T4 construct: gene RPS6KA3
# [9] = system: T5, RSK3(Kin.Dom.1-N-terminal)
# T5 construct: gene RPS6KA2
# [10] = system: T6, RSK3(Kin.Dom.2-C-terminal)
# T6 construct: gene RPS6KA2
# [11] = system: T7, RSK4(Kin.Dom.1-N-terminal)
# T7 construct: gene RPS6KA6
# [12] = system: T8, RSK4(Kin.Dom.2-C-terminal)
# T8 construct: gene RPS6KA6
# S6K1 = system: S6K1
# SBK1 = system: SBK1
# 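Also: KINOMEscan kinase panel screen.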
SMILES,%Inh (RIPK2) [%],%Inh (RIPK4) [%],%Inh (RIPK5) [%],%Inh (ROCK1) [%],%Inh (ROCK2) [%],%Inh (ROS1) [%],%Inh [1] [%],%Inh [2] [%],%Inh [3] [%],%Inh [4] [%],%Inh [5] [%],%Inh [6] [%],%Inh [7] [%],%Inh [8] [%],%Inh [9] [%],%Inh [10] [%],%Inh [11] [%],%Inh [12] [%],%Inh (S6K1) [%],%Inh (SBK1) [%]
CCc1ccc(-c2ccc3c(c2)-c2nn(C)cc2S(=O)(=O)N3C)cc1,0,0,0,0,0,0,0,0,0,0,2,41,15,63,10,32,0,21,22,0
Cc1cccc(-c2nc(Nc3ccc4c(cnn4C)c3)c3ccccc3n2)n1 [GW876731],0,10,0,41,0,12,12,0,0,0,32,0,26,0,24,0,8,0,0,10
O=C(Nc1n[nH]c2nc(-c3ccccc3)c(Cl)cc12)C1CC1 [SB-734909],0,10,16,24,6,0,0,0,0,0,26,0,29,0,0,7,42,1,44,0
Cc1nnc(-c2ccc(C)c(-c3ccc(C(=O)O)cc3)c2)o1 [GW608005],0,9,0,0,0,0,0,0,9,0,2,2,0,2,3,0,0,2,10,4
Fc1cccc(CSc2nnc(-c3ccc4c(c3)CCO4)o2)c1,12,0,0,12,0,0,0,4,16,9,0,23,14,18,0,8,15,16,9,0
Cl.c1ccc(Cn2cnc3cc(Nc4ncnc5ccccc45)ccc32)cc1 [GW272142],0,12,5,4,2,6,6,0,0,7,0,0,0,0,0,6,0,5,0,1
C[C@@H]1CC[C@H](C(=O)NC2CCCCC2)CN1c1cc(-c2ccc3c(N)n[nH]c3c2)nc(N)n1 [GSK2291363],5,29,0,94.4,93.1,28,5,0,32,0,31,6,32,28,23,6,11,26,8,14
Nc1nc(-c2ccccc2F)c(-c2ccnc3ccccc23)s1 [GW560459],98,0,0,14,24,4,3,0,10,1,0,35,6,95.6,0,1,0,89,0,6
CCC(=O)c1c(-c2ccccc2)c2cc(Cl)ccc2c(=O)n1Cc1cc(C(=O)NC2CC2)n(C)n1,0,0,18,11,0,0,0,6,15,1,0,8,0,30,6,0,8,0,7,0
COc1cc2ncn(-c3cc(OCCCc4ccccc4)c(C(N)=O)s3)c2cc1OC [GSK205189],20,0,0,0,0,13,5,0,0,0,2,10,7,2,0,0,12,18,0,0
COc1cc2nccc(Nc3cccc(Oc4ccccc4)c3)c2cc1OC.Cl [GW284543],80,0,0,20,51,31,15,0,0,0,0,0,0,0,10,0,0,0,0,16
Cc1nc(N(C)[C@H]2CN(C(=O)CC#N)CC[C@H]2C)c2cc[nH]c2n1,0,17,17,2,0,0,0,10,0,9,12,0,0,0,12,12,4,4,0,0
O=C(Nc1n[nH]c2nc(-c3ccccc3)c(Br)cc12)C1CC1 [SB-708998],5,0,0,7,0,0,4,0,28,0,0,0,7,29,0,0,18,2,0,17
COc1cc2nccc(Nc3ccc(OCc4ccc(NC(C)=O)cc4)cc3)c2cc1OC.Cl [GW440135],61,0,0,13,6,0,0,0,0,12,0,0,19,0,4,0,2,0,9,5
CCn1c(-c2ccoc2)nc2cnccc21 [SB-733887],6,30,0,0,23,0,0,0,9,0,9,4,0,0,0,0,0,0,18,0
Nc1nccc2scc(-c3ccc4c(c3)CCN4C(=O)Cc3ccccc3)c12 [GSK2576924],58,3,12,0,38,18,13,0,25,14,9,20,0,0,8,7,0,11,2,2
Cc1ccccc1COc1cc(-n2cnc3cc(Cl)ccc32)sc1C(N)=O [GW813349],12,15,0,8,6,0,10,22,0,5,16,0,2,49,5,0,0,42,8,0
Cc1ccc(Oc2ccc(Nc3ncnc4cc[nH]c34)cc2C)cn1,8,36,14,0,0,11,0,1,16,2,5,8,0,0,16,16,9,6,7,44
O=c1cc(N2CCOCC2)nc2n(Cc3ccc(F)c(Cl)c3)ccn12 [GSK2297099],0,27,0,0,0,0,4,0,16,27,19,10,0,0,27,0,0,11,0,0
COc1ccc(Nc2nccc(N3CCC(NS(=O)(=O)c4ccc(NC(C)=O)cc4)C3)n2)cc1 (stereo not drawn) [GSK1379729],100,0,0,36,18,3,0,0,27,0,0,0,0,18,6,0,0,5,0,4
COc1cc(Nc2nccc(N3CCC(NC(=O)C4COc5ccccc5O4)C3)n2)cc(OC)c1OC (stereo not drawn) [GSK1379761],0,0,0,26,37,54,0,0,0,0,3,4,0,24,0,12,0,2,0,20

SMILES,%Inh (RIPK2) [%],%Inh (RIPK4) [%],%Inh (RIPK5) [%],%Inh (ROCK1) [%],%Inh (ROCK2) [%],%Inh (ROS1) [%],%Inh [1] [%],%Inh [2] [%],%Inh [3] [%],%Inh [4] [%],%Inh [5] [%],%Inh [6] [%],%Inh [7] [%],%Inh [8] [%],%Inh [9] [%],%Inh [10] [%],%Inh [11] [%],%Inh [12] [%],%Inh (S6K1) [%],%Inh (SBK1) [%]
CCC(=O)c1c(-c2ccccc2)c2cc(Cl)ccc2c(=O)n1Cc1cc(S(C)(=O)=O)n(CCC(C)(C)O)n1,14,0,3,16,0,14,3,12,20,1,0,0,9,0,11,5,39,23,0,0
CN(C)c1cc(-c2ccc3c(N)n[nH]c3c2)nc(N)n1 [GSK2219329],0,15,0,0,0,10,8,0,18,0,11,0,0,0,0,4,0,14,2,7
Cl.NS(=O)(=O)c1cccc(Nc2cc(-c3ccc(F)cc3)n[nH]2)c1 [GW824645],0,15,22,0,18,11,17,0,0,3,0,0,35,0,0,0,15,0,0,0
COc1cc(OC)cc(-c2cc3cnc(N)nc3nc2NC(=O)NC(C)(C)C)c1,0,0,0,0,0,0,16,0,5,0,23,0,0,0,0,0,0,0,0,0
CCC(=O)c1c(-c2ccccc2)c2cc(Cl)ccc2c(=O)n1Cc1cc(S(C)(=O)=O)n(CC(F)F)n1,2,0,18,0,0,0,0,0,0,0,2,0,5,0,0,0,13,1,0,0
CC(C)(C)c1ccc(C(=O)Nc2cn3cc(-c4ccccc4)ccc3n2)cc1,16,0,2,0,63,0,6,0,0,18,0,0,3,0,24,100,0,0,0,0
OCCCNc1nccc(-c2c(-c3cccc(C(F)(F)F)c3)nn3cc(C(F)(F)F)ccc23)n1 [GW630813],14,0,0,11,24,0,0,0,0,16,0,32,0,5,0,0,0,89,1,0
CCC(=O)c1c(-c2ccccc2)c2cc(Cl)ccc2c(=O)n1Cc1ccc(C(=O)O)cc1,0,0,5,0,0,0,0,7,0,0,0,0,0,0,0,0,0,0,0,0
COc1ccc(CNC(=O)NC2CCN(c3ccnc(Nc4ccc(F)cc4)n3)C2)cc1 (stereo not drawn) [GSK1379706],19,0,15,29,27,12,0,0,13,27,14,28,0,3,15,31,0,20,0,0
Nc1nc(N)c2nc(-c3ccccc3)[nH]c2n1 [SKF-12778],10,66,0,26,24,10,11,0,9,0,0,0,9,9,18,0,15,1,8,10
CCS(=O)(=O)c1ccc(OC)c(Nc2ncc(-c3ccc(F)cc3)o2)c1.Cl [GW591947],19,0,0,20,16,0,25,0,27,0,11,0,0,22,0,2,0,3,0,0
Nc1ncnc2c1ncn2-c1ccc(Cl)cc1 [AH2635],2,2,0,30,0,23,20,0,0,8,9,4,0,0,0,0,0,46,0,0
CCCC(=O)Nc1n[nH]c2ncc(-c3cccc4ccccc34)cc12 [SB-642057],28,36,10,0,3,0,14,0,16,0,26,24,14,0,0,0,0,15,16,7
COc1cc2ncn(-c3cc(OCc4ccncc4Br)c(C(N)=O)s3)c2cc1OC [GW854278],26,0,9,11,0,6,2,0,0,7,0,22,19,0,20,0,25,7,0,2
O=C(Nc1ccc2c(c1)OCO2)NC1CCN(c2ccnc(NCc3ccc(F)cc3)n2)CC1 [GSK1379859],10,0,10,74,47,0,13,0,9,0,1,0,3,99.5,0,0,0,0,8,11
Nc1ncnc2c1ncn2-c1cccc2ccccc12 [SKF-97184],7,8,5,67,0,0,10,0,10,2,16,16,38,0,0,36,11,0,15,28
Cc1nnc(-c2ccc3ncn(-c4ccc(S(C)=O)cc4)c3c2)o1 (stereo not drawn),19,0,0,0,16,0,0,0,3,4,19,21,4,0,0,18,0,32,0,0
Cc1nn2c(=O)cc(N3CCOCC3)nc2n1Cc1cccc(Cl)c1Cl [GSK2342769],10,9,0,0,0,0,0,0,16,0,0,0,9,3,25,0,5,0,1,14
CCS(=O)c1ccc(-c2coc3ccc(-c4nnc(C)o4)cc23)cc1 (stereo not drawn),0,7,0,0,28,15,24,11,2,0,0,18,5,0,3,11,18,6,8,0
Cc1c(Cn2c(C)nn3c(=O)cc(N4CCO[C@H](C)C4)nc23)cccc1C(F)(F)F [GSK2373690],4,0,0,7,0,4,16,0,27,15,49,0,9,0,22,0,0,0,9,28
Cc1cc(Nc2nc(-c3cccc(C)n3)nc3ccccc23)ccn1 [GW872411],14,0,0,27,0,0,2,0,0,16,23,0,24,0,0,7,0,0,7,0
